Data published in PubChem BioAssay (Tox21).
Records with an inconclusive call do not appear. The source made the active and inactive calls. Unless noted, calls come from the whole dose curve; as a rule, active = well fitted curve in the direction sought with a large enough effect in the repeat runs; inconclusive = weak or mixed curves; inactive = no such curve, though single readings can be large; an effect the other way counts as inactive or inconclusive.

How the values were obtained:
[1] = biological target: Aryl hydrocarbon receptor (Homo sapiens) (UniProt P35869); assay: qHTS assay to identify small molecule that activate the aryl hydrocarbon receptor (AhR) signaling pathway (AID 743085);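 note: HG2L7.5c1 human HepG2 liver cells with stably integrated DRE-driven firefly reporter; series mostly up to about 70 µM; nearly all actives have a fitted effect of over 15% in size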
In short: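 Stably transfected human liver carcinoma cells (HG2L7.5c1; 20 DRE-firefly luciferase) were incubated 5 h, dosed, and kept 24 h at 37C. Agonism was scored from increased luciferase luminescence.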

[2] = qHTS assay to identify small molecule that activate the aryl hydrocarbon receptor (AhR) signaling pathway - cell viability counter screen (AID 743086);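 note: HepG2 liver cells carrying the AhR DRE luciferase reporter; series mostly up to about 70 µM; nearly all actives have a fitted effect of over 45% in size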
In short: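 HepG2-AhR-luc (HG2L7.5c1) cells, 4000/well, treated 24 h at 37 C with compound; viability measured as CellTiter-Fluor fluorescence after 30 min in the same wells as the luciferase read.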

[3] = biological target: Peroxisome proliferator-activated receptor gamma (Homo sapiens) (UniProt P37231); assay: qHTS assay to identify small molecule agonists of the peroxisome proliferator-activated receptor gamma (PPARg) signaling pathway (AID 743094; active = well fitted activation curve with a large enough effect in the signal ratio in the repeat runs, not every such curve was filed as active; the % refers to the signal ratio)
In short: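 Beta-lactamase FRET fluorescence was the read-out after a 1 h room-temperature substrate step, following 17 h compound treatment at 37C of HEK293H cells expressing a UAS-driven bla reporter responsive to PPARg.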

[4] = qHTS assay to identify small molecule antagonists of the peroxisome proliferator-activated receptor gamma (PPARg) signaling pathway - cell viability counter screen (AID 743194); note: nearly all actives have a fitted effect of over 55% in size
In short: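 Cytotoxicity counter screen in PPARg-bla HEK293H cells, same wells as reporter assay. Compounds plus 50 nM rosiglitazone (final) for 17 h at 37 C, then viability read by CellTiter-Glo luminescence.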

[5] = qHTS assay for small molecule agonists of the antioxidant response element (ARE) signaling pathway (AID 743202; active = well fitted activation curve with a large enough effect in the signal ratio in the repeat runs, not every such curve was filed as active; the % refers to the signal ratio; note: potency is the fitted concentration of half-maximal effect)
In short: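 ARE-bla HepG2 cells (beta-lactamase reporter under the antioxidant response element), plated 5 hours, then exposed to compounds 16 hours at 37 C. LiveBLAzer B/G FRET substrate added for 2 hours at room temperature; fluorescence intensity read.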

[6] = qHTS assay for small molecule agonists of the antioxidant response element (ARE) signaling pathway - cell viability counter screen (AID 743203; calls by dose curve; note: nearly all actives have a fitted effect of over 55% in size)
In short: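 HepG2 cells carrying ARE-driven beta-lactamase; 2,000 cells/well; 5 hrs plating; compound pinned from DMSO; 16 hrs 37C/5% CO2; CellTiter-Glo added; 30 min RT; luminescence.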

[7] = qHTS assay for small molecule activators of the heat shock response signaling pathway - cell viability counter screen (AID 743209); note: nearly all actives have a fitted effect of over 50% in size
In short: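 Luminescence from CellTiter-Glo, added after the beta-lactamase FRET read, gave the viability signal. Cells were HSE-bla HeLa treated with DMSO-dissolved compounds for 5 h at 37 C following overnight plating.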

[8] = qHTS assay to identify small molecule agonists of the peroxisome proliferator-activated receptor delta (PPARd) signaling pathway - cell viability counter screen (AID 743211); note: nearly all actives have a fitted effect of over 55% in size
In short: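 In the same wells used for beta-lactamase reporter measurement, cytotoxicity is scored by CellTiter-Glo. HEK293H PPARd-bla cells receive compound for 17 h at 37C following a 5 h settling period.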

[9] = biological target: Peroxisome proliferator-activated receptor delta (Homo sapiens) (UniProt Q03181); assay: qHTS assay to identify small molecule agonists of the peroxisome proliferator-activated receptor delta (PPARd) signaling pathway (AID 743212; calls by dose curve)
In short: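 GeneBLAzer UAS-bla HEK293H cells carrying a PPARδ construct were exposed to compounds at 37 °C. Beta-lactamase activity was read by FRET fluorescence after 2 h at room temperature with LiveBLAzer B/G substrate.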

[10] = qHTS assay to identify small molecule antagonists of the peroxisome proliferator-activated receptor delta (PPARd) signaling pathway - cell viability counter screen (AID 743213); note: nearly all actives have a fitted effect of over 50% in size
In short: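 Same-well viability: cells pre-incubated 5 h, dosed with compound plus 300 nM L165041, kept 17 h at 37 C, FRET substrate 2 h RT, then CellTiter-Glo 30 min RT and luminescence.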

[11] = qHTS assay to identify small molecule agonists of the farnesoid-X-receptor (FXR) signaling pathway - cell viability counter screen (AID 743218); note: nearly all actives have a fitted effect of over 45% in size
In short: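 HEK 293T FXR-bla cells; 5 h pre-incubation, 16 h compound exposure at 37 C; LiveBLAzer substrate 2 h RT, then CellTiter-Glo 30 min RT, luminescence.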

[12] = biological target: Bile acid receptor (Homo sapiens) (UniProt Q96RI1); assay: qHTS assay to identify small molecule agonists of the farnesoid-X-receptor (FXR) signaling pathway (AID 743220; active = well fitted activation curve with a large enough effect in the signal ratio in the repeat runs, not every such curve was filed as active; the % refers to the signal ratio)
In short: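 Beta-lactamase reporter under UAS control in GeneBLAzer FXR HEK 293T cells (5000/well) measured with LiveBLAzer FRET substrate after 2 h at room temperature. Compound exposure lasted 16 h at 37C.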

[13] = qHTS assay to identify small molecule antagonists of the farnesoid-X-receptor (FXR) signaling pathway - cell viability counter screen (AID 743221; active = well fitted cell-killing curve with a large enough effect in the repeat runs, not every such curve was filed as active; note: nearly all actives have a fitted effect of over 50% in size)
In short: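 Here viability was scored by luminescence after CellTiter-Glo addition to wells already read for beta-lactamase. Prior treatment: compound plus CDCA (50 uM final), 16 h, 37 C, HEK 293T FXR-bla cells.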

[14] = biological target: Vitamin D3 receptor (Homo sapiens) (UniProt P11473); assay: qHTS assay to identify small molecule agonists of the vitamin D receptor (VDR) signaling pathway (AID 743222; calls by dose curve)
In short: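 VDR-bla cells, 2,000/well; 4 h preincubation 37C; cpd (DMSO) 16 h; LiveBLAzer B/G substrate 2 h RT; fluorescence intensity read.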

[15] = biological target: Vitamin D3 receptor (Homo sapiens) (UniProt P11473); assay: qHTS assay to identify small molecule antagonists of the vitamin D receptor (VDR) signaling pathway (AID 743223; active = well fitted inhibition curve with a large enough effect in the signal ratio in the repeat runs, not every such curve was filed as active; the % refers to the signal ratio)
In short: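 Inhibition of agonist-driven VDR signalling is scored in VDR-bla cells: 3 nM final 1alpha,25-dihydroxyvitamin D3 plus compound, 16 h at 37C, then beta-lactamase detection by FRET substrate fluorescence after 2 h.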

[16] = qHTS assay to identify small molecule agonists of the vitamin D receptor (VDR) signaling pathway - cell viability counter screen (AID 743224); note: series mostly up to about 63 µM; nearly all actives have a fitted effect of over 50% in size
In short: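 Luminescence from CellTiter-Glo, read after 30 min at room temperature, reports viability of VDR-bla cells treated with compounds for 16 h at 37C in the wells used for the beta-lactamase FRET read.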

[17] = qHTS assay for small molecule activators of the heat shock response signaling pathway (AID 743210; active = well fitted activation curve with a large enough effect in the signal ratio in the repeat runs, with a control signal flat, not every such curve was filed as active; the % refers to the signal ratio; note: series mostly up to about 63 µM)
In short: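 HSE-bla HeLa cells (beta-lactamase reporter under heat shock response elements), plated overnight, then exposed to compounds 5 h at 37 C; LiveBLAzer B/G FRET substrate added, 2.5 h at room temperature, fluorescence intensity read.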

[18] = biological target: Peroxisome proliferator-activated receptor delta (Homo sapiens) (UniProt Q03181); assay: qHTS assay to identify small molecule antagonists of the peroxisome proliferator-activated receptor delta (PPARd) signaling pathway (AID 743215; active = well fitted inhibition curve with a large enough effect in the signal ratio in the repeat runs, not every such curve was filed as active; the % refers to the signal ratio;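 note: cells stimulated with agonist L165041 at 300 nM final during compound exposure; series mostly up to about 62 µM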)
In short: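 Read-out is beta-lactamase FRET fluorescence, measured 2 h after substrate addition at room temperature. Beforehand, UAS-bla HEK293H cells carrying the PPARd reporter were exposed to compounds with L165041 at 300 nM final for 17 h at 37 C.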

[19] = biological target: Bile acid receptor (Homo sapiens) (UniProt Q96RI1); assay: qHTS assay to identify small molecule antagonists of the farnesoid-X-receptor (FXR) signaling pathway (AID 743217; active = well fitted inhibition curve with a large enough effect in the signal ratio in the repeat runs, not every such curve was filed as active; the % refers to the signal ratio)
In short: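 HEK 293T FXR-UAS-bla, 5000 cells/well; compound + CDCA 50 uM final; 16 h, 37 °C; B/G FRET substrate 2 h RT; fluorescence.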

Measured: Potency

Peroxisome proliferator-activated receptor delta (Homo sapiens), sequence (Q03181 whole entry, looked up): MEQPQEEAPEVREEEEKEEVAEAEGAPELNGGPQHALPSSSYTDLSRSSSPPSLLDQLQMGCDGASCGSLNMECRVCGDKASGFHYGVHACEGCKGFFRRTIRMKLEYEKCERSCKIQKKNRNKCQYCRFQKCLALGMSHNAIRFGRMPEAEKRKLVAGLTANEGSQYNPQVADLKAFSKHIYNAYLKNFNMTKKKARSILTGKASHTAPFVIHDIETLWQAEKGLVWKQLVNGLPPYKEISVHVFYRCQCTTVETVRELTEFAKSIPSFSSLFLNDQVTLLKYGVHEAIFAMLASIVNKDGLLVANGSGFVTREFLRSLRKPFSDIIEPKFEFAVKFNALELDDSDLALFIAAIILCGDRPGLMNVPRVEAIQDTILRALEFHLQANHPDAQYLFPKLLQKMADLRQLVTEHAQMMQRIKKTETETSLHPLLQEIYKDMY
Aryl hydrocarbon receptor (Homo sapiens), sequence (P35869 whole entry, looked up): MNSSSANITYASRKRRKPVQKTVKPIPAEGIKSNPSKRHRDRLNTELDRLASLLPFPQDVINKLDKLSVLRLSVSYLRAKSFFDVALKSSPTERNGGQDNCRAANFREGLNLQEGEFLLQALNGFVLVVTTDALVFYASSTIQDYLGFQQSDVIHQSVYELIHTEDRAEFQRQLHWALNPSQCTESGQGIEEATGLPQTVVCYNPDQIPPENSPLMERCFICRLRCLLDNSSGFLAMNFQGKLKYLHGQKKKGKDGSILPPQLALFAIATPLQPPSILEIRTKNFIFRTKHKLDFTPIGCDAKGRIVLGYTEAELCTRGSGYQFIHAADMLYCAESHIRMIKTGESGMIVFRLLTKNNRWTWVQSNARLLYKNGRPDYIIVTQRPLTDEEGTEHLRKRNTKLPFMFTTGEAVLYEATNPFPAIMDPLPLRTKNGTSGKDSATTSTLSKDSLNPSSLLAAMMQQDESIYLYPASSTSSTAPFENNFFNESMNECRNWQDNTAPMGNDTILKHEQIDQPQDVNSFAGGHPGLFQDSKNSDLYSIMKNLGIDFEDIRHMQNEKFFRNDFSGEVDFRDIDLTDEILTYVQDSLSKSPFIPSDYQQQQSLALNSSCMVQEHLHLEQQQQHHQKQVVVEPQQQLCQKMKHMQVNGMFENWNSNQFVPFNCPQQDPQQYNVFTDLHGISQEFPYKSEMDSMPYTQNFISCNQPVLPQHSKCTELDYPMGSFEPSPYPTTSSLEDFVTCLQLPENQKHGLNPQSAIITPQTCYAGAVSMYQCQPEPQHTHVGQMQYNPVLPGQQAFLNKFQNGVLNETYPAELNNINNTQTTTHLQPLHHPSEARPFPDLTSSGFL
Peroxisome proliferator-activated receptor gamma (Homo sapiens), sequence (P37231 whole entry, looked up): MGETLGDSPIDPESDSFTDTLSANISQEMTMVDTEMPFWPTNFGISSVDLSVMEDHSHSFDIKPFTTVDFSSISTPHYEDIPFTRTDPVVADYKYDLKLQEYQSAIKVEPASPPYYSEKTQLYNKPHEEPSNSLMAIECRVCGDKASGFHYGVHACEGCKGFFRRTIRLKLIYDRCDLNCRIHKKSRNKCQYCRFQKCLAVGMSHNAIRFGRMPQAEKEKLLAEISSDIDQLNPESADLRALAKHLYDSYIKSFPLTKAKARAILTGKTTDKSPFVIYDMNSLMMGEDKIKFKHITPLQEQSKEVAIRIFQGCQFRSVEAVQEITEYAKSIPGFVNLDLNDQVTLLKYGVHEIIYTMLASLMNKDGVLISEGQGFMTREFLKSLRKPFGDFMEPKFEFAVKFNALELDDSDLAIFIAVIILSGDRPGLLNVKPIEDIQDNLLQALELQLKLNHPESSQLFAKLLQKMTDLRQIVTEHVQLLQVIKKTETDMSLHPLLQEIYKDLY
Vitamin D3 receptor (Homo sapiens), sequence (P11473 whole entry, looked up): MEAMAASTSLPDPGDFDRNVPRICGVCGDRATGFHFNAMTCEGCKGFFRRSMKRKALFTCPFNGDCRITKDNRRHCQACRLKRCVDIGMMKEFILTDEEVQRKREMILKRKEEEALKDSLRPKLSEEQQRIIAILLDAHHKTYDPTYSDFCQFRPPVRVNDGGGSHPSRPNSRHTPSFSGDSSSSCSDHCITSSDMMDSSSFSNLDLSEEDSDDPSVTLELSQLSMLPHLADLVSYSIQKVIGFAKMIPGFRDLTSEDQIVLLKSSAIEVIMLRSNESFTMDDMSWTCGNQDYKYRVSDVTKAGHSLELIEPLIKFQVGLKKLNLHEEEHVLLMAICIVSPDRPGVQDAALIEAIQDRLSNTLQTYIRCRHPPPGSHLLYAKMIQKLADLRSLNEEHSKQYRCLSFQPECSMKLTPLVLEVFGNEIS
Bile acid receptor (Homo sapiens), sequence (Q96RI1 whole entry, looked up): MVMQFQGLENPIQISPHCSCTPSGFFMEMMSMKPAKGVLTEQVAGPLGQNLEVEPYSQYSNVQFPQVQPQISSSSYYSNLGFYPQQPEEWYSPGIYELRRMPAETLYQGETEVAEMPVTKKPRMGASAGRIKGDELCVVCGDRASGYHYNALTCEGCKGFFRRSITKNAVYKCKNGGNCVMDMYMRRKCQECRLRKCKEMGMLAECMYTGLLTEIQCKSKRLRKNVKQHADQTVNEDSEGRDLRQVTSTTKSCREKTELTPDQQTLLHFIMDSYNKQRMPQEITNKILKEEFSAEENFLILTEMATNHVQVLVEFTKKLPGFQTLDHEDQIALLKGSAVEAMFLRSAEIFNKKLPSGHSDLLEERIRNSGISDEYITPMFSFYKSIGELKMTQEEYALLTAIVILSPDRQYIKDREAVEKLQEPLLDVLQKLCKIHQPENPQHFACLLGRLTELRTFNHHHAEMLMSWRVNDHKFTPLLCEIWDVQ

O=C(C(Cl)Cl)N1CCOC12CCCCC2
active: [5] 34.4 µM
not listed: [17] | [18] | [19]
inactive: all other assays above

COC(C)CCO (stereo not drawn)
not listed: [9] | [12] | [18] | [19]
inactive: all other assays above

CC(C)O
not listed: [7] | [8] | [9] | [10] | [16] | [17] | [18] | [19]
inactive: all other assays above

Cc1ccc(C(C)C)cc1O
not listed: [6] | [9] | [12] | [15] | [18] | [19]
inactive: all other assays above

CC(=O)OC(C)OC(C)=O
not listed: [7] | [14] | [16]
inactive: all other assays above

CCNCCO
not listed: [15] | [18] | [19]
inactive: all other assays above

CN(C)CCOc1ccccc1Cc1ccccc1
not listed: [12] | [13] | [18] | [19]
inactive: all other assays above

CCCCCCCOC(=O)CCC
not listed: [10] | [12] | [18] | [19]
inactive: all other assays above

CN(C)CC[C@@H](c1ccc(Cl)cc1)c1ccccn1
not listed: [3] | [7] | [9] | [12] | [14] | [15] | [18] | [19]
inactive: all other assays above

COc1ccccc1N1CCN(CCCNc2cc(=O)n(C)c(=O)n2C)CC1
not listed: [5] | [11] | [12] | [19]
inactive: all other assays above

CC(C)=CCC[C@](C)(O)[C@@H]1CC=C(C)CC1
inactive: [1] | [2] | [3] | [4] | [8] | [9] | [10] | [11]

O=CCCc1ccccc1
not listed: [3] | [12] | [18] | [19]
inactive: all other assays above

CCCCCCCCCCCCCCCCOP(=O)([O-])OCC[N+](C)(C)C
not listed: [4] | [7] | [10] | [11] | [12] | [17] | [19]
inactive: all other assays above
